CtBP-E1A blk = qHTS Assay for Inhibitors of the CtBP/E1A Interaction | AlphaScreen GST-E1A/His-CtBP binding, 1536-well; hits give low values | activity change, % (concentration not given with the values) | hit rate 0.49% among 340,000; in the data active = activity change below about -65%; inconclusive = mostly about -30% to -63%
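GST-E1A and His-tagged CtBP (125 nM each as 5X stock) were preincubated with pin-transferred compound for 2 h at 37 °C in the dark, then glutathione donor and nickel acceptor beads were added for 1 h before AlphaScreen reading.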
HP1b binding inh = HTS for Inhibitors of HP1-beta Chromodomain Interactions with Methylated Histone Tails; hit rate 0.56% among 390,000; AlphaScreen HP1-beta / biotin-H3K9me3 peptide binding; Potency, µM (doses to about 114 µM), most hits filed as inhibitors; Chromobox protein homolog 1 (Homo sapiens), P83916; AID 540317, 2011; note: nearly all actives have a fitted effect of over 70% in size
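AlphaScreen: HP1-beta (50 nM) preformed 30 min with biotin-H3(1-18)K9me3 peptide (50 nM) in PBS pH 7.4, 0.01% Tween-20. Compound added for 30 min at RT, then streptavidin donor/nickel chelate acceptor beads (10 ug/mL) for 30 min.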
BAZ2B inh = qHTS Assay for Inhibitors of BAZ2B. Bromodomain adjacent to zinc finger domain protein 2B (Homo sapiens), Q9UIF8. AlphaScreen BAZ2B-H3K14Ac peptide displacement. Potency, µM (top dose mostly 114 µM), most hits filed as inhibitors. hit rate 4.4% among 360,000; note: nearly all actives have a fitted effect of over 60% in size
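Protein-peptide AlphaScreen: BAZ2B 50 nM, b-H3K14Ac 50 nM, 1x PBS pH 7.4 + 0.01% Tween-20. Preincubation 30 min RT; cpd 30 min RT (top 110 uM); beads 20 min RT, light-protected.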
Six1-Eya2 blk = qHTS Assay for Inhibitors of the Six1/Eya2 Interaction. Homeobox protein SIX1 (Homo sapiens) + Protein phosphatase EYA2 (Homo sapiens), …. AlphaScreen GST-Six1/His-Eya2 binding, biochemical; hits give low values. activity change, % (concentration not given with the values). hit rate 0.56% among 360,000. AID 651725, 2012; in the data active = activity change below about -65%; inconclusive = mostly about -30% to -63%
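AlphaScreen luminescence read after one hour at 37 °C in darkness. Pin-transferred compounds met GST-Six1 and His-Eya2 protein (5X stock 250 nM/500 nM) plus glutathione donor and Ni-chelate acceptor beads (5X, 50 ug/mL).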
G9a block = qHTS Assay for Inhibitors of Histone Lysine Methyltransferase G9a. hit rate 8.8% among 350,000. Potency, µM (top dose mostly 102 µM), usual class: inhibitors. G9a H3K9 monomethylation, AlphaScreen, 2 h. AID 504332, 2011; note: nearly all actives have a fitted effect of over 75% in size
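Quantitative HTS format: methyltransferase activity on a biotin-tagged H3K9 peptide is measured by AlphaScreen, using a rabbit anti-monomethyl-H3K9 antibody with streptavidin donor and anti-IgG acceptor beads. Final levels are 20 nM enzyme, 500 nM peptide, 20 uM SAM; 2 h RT.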
JMJD2A Tudor = qHTS Assay for Inhibitors of JMJD2A-Tudor Domain; Lysine-specific demethylase 4A (Homo sapiens), O75164; AlphaScreen JMJD2A-Tudor / H3K4me3 peptide binding; Potency, µM (series often up to 114 µM), most hits filed as inhibitors; hit rate 4.4% among 390,000; AID 504339, 2011; note: nearly all actives have a fitted effect of over 50% in size
Numbers stand for hits; ! = not confirmed by another sample; [ ] = dose if it differs, or a comment. Shown are actives, neighbours in structure and some others; about 10% of the full set was active somewhere. Unless noted, calls come from the whole dose curve; as a rule, active = well fitted inhibition curve with a large enough effect; inconclusive = small, poorly fitted or top-dose-only effect; inactive = no such curve, though single readings can be large or run the other way.

O=c1c2c3c(sc2n2cnnc2n1-c1ccccc1)N(Cc1ccccc1)CCC3 was read as CtBP-E1A blk inactive, HP1b binding inh inactive, BAZ2B inh inactive, Six1-Eya2 blk inactive, G9a block 13µM and JMJD2A Tudor inconclusive.
CCOC(=O)C(=NC1CCCCC1)NNc1cccc(C(F)(F)F)c1 was read as CtBP-E1A blk inactive, HP1b binding inh inactive, BAZ2B inh inactive, Six1-Eya2 blk inactive, G9a block 50µM and JMJD2A Tudor inactive.
For c1ccc(-c2cncn2-c2ccccc2)cc1 the results were CtBP-E1A blk inactive, HP1b binding inh inactive, BAZ2B inh 50µM, Six1-Eya2 blk inactive, G9a block inactive[2.33 µM] and JMJD2A Tudor inconclusive.
Screening CCOc1ccc(S(=O)(=O)NCCC(=O)NCc2ccncc2)cc1 returned CtBP-E1A blk inactive, HP1b binding inh inactive, BAZ2B inh inactive, Six1-Eya2 blk inactive, G9a block inactive[0.501 µM] and JMJD2A Tudor inactive.
Cc1ccc(NC(=O)C(=O)NN)cc1 was read as CtBP-E1A blk inactive, HP1b binding inh inactive, BAZ2B inh inconclusive, Six1-Eya2 blk inactive, G9a block 50µM and JMJD2A Tudor inactive.
`CCOC(=O)CSC1=NC(=O)/C(=C/c2ccc(Br)cc2)S1` gave CtBP-E1A blk inactive, HP1b binding inh inactive, BAZ2B inh inactive, Six1-Eya2 blk inactive, G9a block 39.8µM and JMJD2A Tudor inconclusive.
Screening CCn1c(CSc2nc3ccccc3s2)nnc1SCC(N)=O returned CtBP-E1A blk inactive, HP1b binding inh inactive, BAZ2B inh inactive, Six1-Eya2 blk inactive, G9a block inactive and JMJD2A Tudor inactive.
Cc1ccc(Cl)cc1N1CCN(C(=O)Cc2c(C(=O)O)c(C)cn2C)CC1 was read as HP1b binding inh inactive, BAZ2B inh inconclusive, G9a block inactive and JMJD2A Tudor inactive.
CC(C)c1ccc(CN(C)CC(O)c2ccccc2)cc1 (stereo not given) was read as CtBP-E1A blk inactive, HP1b binding inh inactive, BAZ2B inh 89.1µM, Six1-Eya2 blk inactive, G9a block inconclusive and JMJD2A Tudor inactive.
For CCn1nc([N+](=O)[O-])c(C(C#N)c2nc3cc(C(F)(F)F)ccc3s2)c(Cl)c1=O (stereo not given) the results were CtBP-E1A blk inactive, HP1b binding inh 22.4µM, BAZ2B inh 11.2µM, Six1-Eya2 blk inconclusive, G9a block 11.2µM and JMJD2A Tudor 28.2µM.
For O=C(Cc1ccccc1)N/N=C/c1cc2c(cc1Cl)OCO2 the results were CtBP-E1A blk inactive, HP1b binding inh inactive, BAZ2B inh inactive, Six1-Eya2 blk inactive, G9a block inactive and JMJD2A Tudor inactive.
Screening CN1CCC2(CC1)CCN(C(=O)c1cccc(F)c1)CC2 returned G9a block inactive[12.7 µM].
`CN(C)c1ccc(CNC(=O)C2CCN(S(=O)(=O)c3ccc4c(c3)CCCC(=O)N4)CC2)cc1` gave CtBP-E1A blk inactive, HP1b binding inh inactive, BAZ2B inh inconclusive, Six1-Eya2 blk inactive, G9a block 44.7µM and JMJD2A Tudor inconclusive.
`Cc1ccc(-c2nnc(SCC(=O)NCCC(C)C)nc2-c2ccc(C)cc2)cc1` gave HP1b binding inh inactive, BAZ2B inh inactive, G9a block inconclusive and JMJD2A Tudor inconclusive.
`Cc1ccc2sc(N(Cc3cccnc3)C(=O)CCOc3ccccc3)nc2c1C` gave HP1b binding inh inactive, BAZ2B inh inactive, G9a block inactive and JMJD2A Tudor inactive.
`CCOc1ccc(NC2c3ccccc3C(=O)N2Cc2ccc3c(c2)OCO3)cc1` (stereo not given) gave CtBP-E1A blk inconclusive, HP1b binding inh inconclusive, BAZ2B inh 16µM, Six1-Eya2 blk inactive, G9a block 35µM and JMJD2A Tudor 45µM.
Screening Cc1ccc([N+](=O)[O-])cc1S(=O)(=O)Nc1ccc(O)c(Sc2ncn[nH]2)c1 returned CtBP-E1A blk inactive, HP1b binding inh inactive, BAZ2B inh inactive, Six1-Eya2 blk inactive and JMJD2A Tudor inactive.
CN(C)CCOC(=O)C12CC3CC(C1)CC(C(=O)OCCN(C)C)(C3)C2 was read as CtBP-E1A blk inactive, HP1b binding inh inactive, BAZ2B inh inactive, Six1-Eya2 blk inactive, G9a block 56µM and JMJD2A Tudor inactive.
`Cc1n(CC(O)COCc2ccccc2)c2ccccc2[n+]1C` (stereo not given) gave CtBP-E1A blk inactive, HP1b binding inh inactive, BAZ2B inh 56µM, Six1-Eya2 blk inactive, G9a block inactive and JMJD2A Tudor inactive.
`COc1cccc(N2CCN(C(=O)Cn3ncc4c(=O)oc5ccccc5c43)CC2)c1` gave HP1b binding inh inactive, BAZ2B inh inactive, G9a block inactive and JMJD2A Tudor inactive.
For CC(=O)c1cc(O)c2ccccc2c1O the results were HP1b binding inh inconclusive, BAZ2B inh 44.7µM, Six1-Eya2 blk inactive, G9a block 3.16µM and JMJD2A Tudor 56.2µM.
Screening CCc1ccccc1NC(=O)N1CCCn2nc(C)cc21 returned HP1b binding inh inactive, BAZ2B inh inactive, G9a block inactive and JMJD2A Tudor inactive.
COc1ccc(S(=O)(=O)CC(=O)c2cc3cccc(C)c3oc2=O)cc1 was read as HP1b binding inh inactive, BAZ2B inh inactive, Six1-Eya2 blk inactive, G9a block 50.1µM and JMJD2A Tudor inactive.
Cc1ccc2ccc3cccnc3c2n1 was read as CtBP-E1A blk -90, HP1b binding inh inactive, Six1-Eya2 blk inconclusive and JMJD2A Tudor inconclusive.
Screening CCS(=O)(=O)N1CCC(C(=O)N2CCN(Cc3ccccc3)CC2)CC1 returned CtBP-E1A blk inactive, HP1b binding inh inactive, BAZ2B inh inactive, Six1-Eya2 blk inactive, G9a block inactive and JMJD2A Tudor inactive.
For O=C(O)CC(Sc1n[nH]c(=S)s1)C(=O)O (stereo not given) the results were CtBP-E1A blk inactive, HP1b binding inh inactive, BAZ2B inh 79.4µM, Six1-Eya2 blk inactive and JMJD2A Tudor 44.7µM.
Screening O=C1NCCN1c1ncc([N+](=O)[O-])s1 returned CtBP-E1A blk inactive, HP1b binding inh inactive, BAZ2B inh inactive, Six1-Eya2 blk inactive, G9a block inactive and JMJD2A Tudor inactive.
Screening N#Cc1c(N)nc(Sc2ccc(Cl)cc2)c(C#N)c1-c1ccccc1Cl returned CtBP-E1A blk inactive, HP1b binding inh inactive, BAZ2B inh inactive, Six1-Eya2 blk inactive and JMJD2A Tudor inactive.
`COc1ccc(N2CCN(c3oc(/C=C/c4cc(OC)c(OC)c(OC)c4)nc3C#N)CC2)cc1` gave HP1b binding inh inactive, BAZ2B inh inconclusive, G9a block inconclusive and JMJD2A Tudor inconclusive.

From PubChem
